Sampled rows, rich in hits. Any-hit rate of the full collection: about 1.4%.
MOR-DOR ag-1 = agonists of human mu-delta opioid receptor heterodimerization; cells, OPRM1-OPRD1 heterodimerization, luminescence; 340,000 tested, 0.3% active; activation, % at 9.3 µM; P35372+P41143; AID 504326; in the data active = activation above about 18%
Target sequence (P35372 whole entry, looked up): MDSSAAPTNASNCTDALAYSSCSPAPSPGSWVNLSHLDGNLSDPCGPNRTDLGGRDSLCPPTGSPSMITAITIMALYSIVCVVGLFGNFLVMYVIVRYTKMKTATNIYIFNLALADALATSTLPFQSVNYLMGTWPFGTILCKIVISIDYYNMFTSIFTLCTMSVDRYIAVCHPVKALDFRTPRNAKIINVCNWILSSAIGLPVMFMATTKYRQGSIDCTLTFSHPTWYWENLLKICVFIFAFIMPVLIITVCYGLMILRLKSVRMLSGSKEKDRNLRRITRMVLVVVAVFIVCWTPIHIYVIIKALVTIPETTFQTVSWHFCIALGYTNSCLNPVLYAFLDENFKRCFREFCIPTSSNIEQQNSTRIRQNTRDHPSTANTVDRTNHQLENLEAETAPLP
Target sequence (P41143 whole entry, looked up): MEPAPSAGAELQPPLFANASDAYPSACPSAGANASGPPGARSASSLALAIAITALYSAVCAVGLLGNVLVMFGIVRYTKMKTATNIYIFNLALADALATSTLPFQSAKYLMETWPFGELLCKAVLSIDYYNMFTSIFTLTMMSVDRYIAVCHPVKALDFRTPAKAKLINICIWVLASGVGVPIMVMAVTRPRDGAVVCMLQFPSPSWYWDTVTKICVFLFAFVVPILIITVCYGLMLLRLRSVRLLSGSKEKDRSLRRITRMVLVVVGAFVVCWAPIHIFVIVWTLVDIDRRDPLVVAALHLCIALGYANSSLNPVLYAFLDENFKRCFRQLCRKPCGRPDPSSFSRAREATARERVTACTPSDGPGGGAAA
HTR5A inv ag = HTR5A inverse agonism, opioid heterodimer counter-screen; HTR5A cell line, luminescence; P47898; inhibition, % at 9.3 µM; 340,000 tested, 0.083% active; in the data active = inhibition mostly above about 23%, no sharp cut-off; inactive = mostly below about 18%
HTR5A ag ctr = HTR5A agonism, opioid heterodimer counter-screen | 340,000 tested, 0.61% active | HTR5A agonist assay, luminescence, cell-based | P47898 | AID 504692 | activation, % at 9.3 µM; in the data active = activation mostly above about 9.5%, no sharp cut-off; inactive = mostly below about 7.6%
beta cell repl = inducers of beta-cell replication in MIN6 cells. MIN6 cells proliferation, ATPlite luminescence, 48 h; cells starved in 0.2% serum; 100% = growth in 10% serum. proliferation, % at 10 µM. AID 2380. 330,000 tested, 0.29% active;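 active = compounds whose signal lies at least 3.5 SD above the mean of all wells on their plate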
MOR-DOR inv ag-1 = mu-delta opioid heterodimer inverse agonism; 340,000 tested, 0.21% active; cell-based MOR-DOR heterodimer luminescence; inhibition, % at 9.3 µM; in the data active = inhibition above about 22%, passing the limit was not always enough
pCIP destab = lowers stability of the mouse p/CIP coactivator protein. Q05BA5. F442A p/CIP-EGFP cells, EGFP fluorescence, 16 h. decrease of EGFP signal, % at 10 µM. 290,000 tested, 0.01% active. AID 1984;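 active = EGFP signal decrease of at least 30% at 10 µM or well 3 SD below plate mean, unless failing retest; inactive = the rest, including hits failing retest or dose response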
OPRM1-D1 inv cf = confirmation of human OPRM1-OPRD1 heterodimerization inverse agonists. shares compounds with MOR-DOR inv ag-1. cells expressing OPRM1/OPRD1 heterodimer, luminescence. inhibition, % at 9.3 µM. 580 tested, 20% active; in the data active = inhibition above about 32%
HTR5A inv ctr2 = counter-screen for OPRM1-OPRD1 inverse agonists: human HTR5A inverse agonism | shares compounds with MOR-DOR inv ag-1 | HTR5A-expressing cells, luminescence | inhibition, % at 9.3 µM | 580 tested, under 10 active
MOR-DOR inv ag-2 = counter-screen for HTR5A inverse agonists: OPRM1-OPRD1 heterodimerization inverse agonism | U2OS counter-screen cells, complementation luminescence | shares compounds with HTR5A inv ag | 190 tested, under 10 active | inhibition, % at 9.3 µM
HTR5A inv confrm = confirmation of human HTR5A inverse agonists; shares compounds with HTR5A inv ag; inhibition, % at 9.3 µM; HTR5A-expressing cells, inverse agonism, luminescence; AID 504916; 190 tested, under 10 active
MOR-DOR ag-2 = opioid heterodimer agonism, HTR5A counter-screen. U2OS counter-screen cells, complementation luminescence, 3 h. shares compounds with HTR5A ag ctr. 800 tested, 13% active. AID 504913. activation, % at 9.3 µM; in the data active = activation above about 18%
HTR5A ag confirm = HTR5A (human) agonism, confirmation. shares compounds with HTR5A ag ctr. HTR5A agonist cell assay, luminescence. activation, % at 9.3 µM. 800 tested, 17% active; in the data active = activation above about 17%
Of the large screens only hits and unclear results are named; the others gave an inactive call (follow-up assays come after a bar, where shown). Unless noted, the rule behind the calls is not given here.

NC(=O)c1ccc(N=Nc2c(O)[nH]c(=O)[nH]c2=O)cc1	none (no result: MOR-DOR ag-1, HTR5A inv ag, HTR5A ag ctr, MOR-DOR inv ag-1)
CCN(CC)C(=O)N[C@H]1C[C@@H]2c3cccc4[nH]cc(c34)C[C@H]2N(C)C1	none
CC[C@@H](CO)NC(=O)[C@@H]1C=C2c3cccc4[nH]cc(c34)C[C@H]2N(C)C1	HTR5A ag ctr 91.1 (no result: beta cell repl, pCIP destab) | MOR-DOR ag-2 inactive | HTR5A ag confirm 84.3
O=c1[nH]c(O)c(N=Nc2cc([N+](=O)[O-])ccc2O)c(=O)[nH]1	HTR5A inv ag 27.8 (no result: beta cell repl) | MOR-DOR inv ag-2 inactive | HTR5A inv confrm inactive
C1=CC(Cc2cncs2)c2ccccc21 (configuration not stated)	none (no result: pCIP destab)
CCCCn1nc(C)c(C(=O)O)c1Cl	none
C=CCn1c(O)c(/C(C)=N/N2CCCCC2)c(=O)[nH]c1=O	HTR5A ag ctr 19.5 | MOR-DOR ag-2 inactive | HTR5A ag confirm inactive
CC(C)C[C@H]1C(=O)N2CCC[C@H]2[C@]2(O)O[C@](NC(=O)[C@@H]3C=C4c5cccc6[nH]cc(c56)C[C@H]4N(C)C3)(C(C)C)C(=O)N12	none (no result: pCIP destab)
Oc1cccc(/C=N/NP(=S)(c2ccccc2)c2ccccc2)c1	none
COc1ccc2[nH]cc(CCN)c2c1	HTR5A ag ctr 59.9 | MOR-DOR ag-2 inactive | HTR5A ag confirm inactive
CN1C[C@H](CO)C[C@@H]2c3cccc4[nH]cc(c34)C[C@H]21	HTR5A ag ctr 16.3 | MOR-DOR ag-2 inactive | HTR5A ag confirm 23.3
COc1ccccc1CCNC1CCCCCC1	none
Cc1[nH]c2ccc(OCc3ccccc3)cc2c1CCN	none
CCOc1ccccc1-n1c(O)c(C=NCCCn2ccnc2)c(=O)[nH]c1=O	none
Nc1ccccc1C(=O)OCC(=O)c1ccc2c(c1)OCCO2	none
COC(=O)C1=C(c2ccc(F)cc2F)C[C@@H]2CC[C@H]1N2C(=O)NCc1ccc2c(c1)OCO2	HTR5A ag ctr 21.2 (no result: pCIP destab) | MOR-DOR ag-2 inactive | HTR5A ag confirm inactive
COC(=O)C1=CO[C@@H](C)[C@H]2CN3CC[C@]4(C(=O)Nc5ccccc54)[C@@H]3C[C@H]12	none (no result: pCIP destab)
Nc1ccc(C2(c3ccc(N)cc3)c3ccccc3-c3ccccc32)cc1	HTR5A ag ctr 44.2 | MOR-DOR ag-2 22.7 | HTR5A ag confirm 27.0
C=CCCC1(C2=CCCCC2)C(=O)NC(=O)NC1=O	none (no result: beta cell repl, pCIP destab)
COP(=O)(Cc1ccc(C#N)o1)OC	HTR5A ag ctr 15.4 | MOR-DOR ag-2 inactive | HTR5A ag confirm inactive
CCCCCCCCCOc1ccc2[nH]cc(CCN)c2c1	none (no result: MOR-DOR ag-1, HTR5A inv ag, HTR5A ag ctr, beta cell repl, MOR-DOR inv ag-1)
CN(C)C(=O)O/N=C(\N)COc1ccc(C(C)(C)C)cc1	HTR5A ag ctr 28.6 | MOR-DOR ag-2 inactive | HTR5A ag confirm inactive
CN1CCN(c2c(F)cc([N+](=O)[O-])c(N)c2Br)CC1	HTR5A inv ag 34.1 | MOR-DOR inv ag-2 inactive | HTR5A inv confrm inactive
O=C(OC1CC2CCC(N2)C1C(=O)O)c1ccccc1 (configuration not stated)	none (no result: pCIP destab)
Cc1c(C(=O)N2CCC3(CC2)OCCO3)sc2ncnc(N3CCN(c4ccccn4)CC3)c12	none
C=CCn1c(O)c(C(C)=NCCCN(C)C)c(=O)[nH]c1=O	none
CC(C)OC(=O)c1c(N)n(Cc2ccco2)c2nc3ccccc3nc12	none (no result: pCIP destab)
Cc1cc(O)c2c(c1)OC(C)(C)C1=C2CC(C)CC1 (configuration not stated)	HTR5A ag ctr 15.2 | MOR-DOR ag-2 inactive | HTR5A ag confirm inactive
COCCn1c(O)c(/C=N/NC(=O)CSC(=S)N2CCCC2)c(=O)[nH]c1=S	HTR5A inv ag 30.1 (no result: pCIP destab) | MOR-DOR inv ag-2 inactive | HTR5A inv confrm inactive
CCC(CO)(C(=O)OC1CC2CCC(C1)N2C)c1ccccc1 (configuration not stated)	HTR5A ag ctr 16.2 | MOR-DOR ag-2 inactive | HTR5A ag confirm inactive
CC1CCC(C(C)C)C(OC(=O)Cn2c(COc3ccccc3)[n+](C)c3ccccc32)C1 (configuration not stated)	HTR5A ag ctr 14.9 | MOR-DOR ag-2 inactive | HTR5A ag confirm inactive
COCCOC(=O)c1c(N)n(Cc2ccco2)c2nc3ccccc3nc12	MOR-DOR inv ag-1 28.6 | OPRM1-D1 inv cf inactive | HTR5A inv ctr2 inactive
Cn1c(O)c(C(=N)COc2cccc(Cl)c2)c(=O)n(C)c1=O	none
c1ccc2c(CCNC3CCCCC3)c[nH]c2c1	HTR5A ag ctr 25.3 | MOR-DOR ag-2 inactive | HTR5A ag confirm 35.9
N#Cc1c(Br)n(C2OC(CO)C(O)C2O)c2ncnc(N)c12 (configuration not stated)	HTR5A ag ctr 80.8 (no result: beta cell repl, pCIP destab) | MOR-DOR ag-2 32.3 | HTR5A ag confirm 24.1
CC[C@@H](CO)NC(=O)[C@@H]1C=C2c3cccc4c3c(cn4C)C[C@H]2N(C)C1	HTR5A ag ctr 81.1 | MOR-DOR ag-2 inactive | HTR5A ag confirm 77.6
CC(N)Cc1c[nH]c2ccc(O)cc12 (configuration not stated)	HTR5A ag ctr 34.9 (no result: beta cell repl, pCIP destab) | MOR-DOR ag-2 inactive | HTR5A ag confirm 60.0
COC(=O)c1c(N)n(Cc2ccc(OC)cc2)c2nc3ccccc3nc12	MOR-DOR inv ag-1 32.1 | OPRM1-D1 inv cf inactive | HTR5A inv ctr2 inactive
c1ccc2c(NC3=NCCS3)cccc2c1	HTR5A ag ctr 18.0 | MOR-DOR ag-2 inactive | HTR5A ag confirm 21.2
CCC(CO)NC(=O)C1C=C2c3cccc4[nH]cc(c34)CC2N(C)C1 (configuration not stated)	HTR5A ag ctr 74.7 | MOR-DOR ag-2 inactive | HTR5A ag confirm 88.0
O=P(CCl)(Nc1ccccc1)C(Cl)(Cl)Cl (configuration not stated)	none
CN1C[C@H](CNC(=O)OCc2ccccc2)C[C@@H]2c3cccc4c3c(cn4C)C[C@H]21	none
CCOc1ccccc1-n1c(O)c(C=NCCCN(CC)CC)c(=O)[nH]c1=O	none
COC(=O)C1C=C2c3cccc4[nH]cc(c34)CC2N(C)C1 (configuration not stated)	none (no result: MOR-DOR ag-1, HTR5A inv ag, HTR5A ag ctr, MOR-DOR inv ag-1)
Cc1cc(O)c2c3c(c(=O)oc2c1)CCC(C)C3 (configuration not stated)	none
Cc1[nH]c2ccc(O)cc2c1CCN	HTR5A ag ctr 40.3 (no result: pCIP destab) | MOR-DOR ag-2 inactive | HTR5A ag confirm 50.3
